From PubChem BioAssay (EPA / NIEHS)
Active and inactive are the calls of the source. Rule for the calls: active = hit-call score of the fitted dose curve at least 0.9, where 1 is the maximum; inactive = score below 0.9.

Legend:
[1] = ATG_ISRE_CIS: Attagene CIS-FACTORIAL HepG2 Assay for human Interferon Regulatory Factor 1 (IRF1) binding to an Interferon-Stimulated Response Element (ISRE) (AID 2282948); details: HepG2 ISRE cis-reporter (Attagene), mRNA transcription readout; actives raise or lower the signal
Method in brief: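 Cell-based cis-reporter assay; HepG2; 24 h exposure; reporter mRNA by RT-PCR plus capillary electrophoresis fluorescence; activity in either direction scored relative to DMSO.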

[2] = ATG_M_32_CIS: Attagene CIS-FACTORIAL HepG2 Assay for M32 Transcription Factor (Internal Marker) (AID 2282949); details: HepG2 Attagene cis-factorial M32 reporter, mRNA; actives raise or lower the signal;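 note: background control marker of the multiplexed CIS panel rather than a real target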
Method in brief: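 Internal background marker read-out: RT-PCR/capillary electrophoresis fluorescence of reporter transcripts from transiently transfected HepG2 cells after 24 h chemical exposure. Activity fitted bidirectionally relative to DMSO negative control.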

[3] = ATG_M_06_CIS: Attagene CIS-FACTORIAL HepG2 Assay for M06 Transcription Factor (Internal Marker) (AID 2282950); details: HepG2 Attagene CIS-FACTORIAL M06 internal marker reporter; actives raise or lower the signal
Method in brief: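 Internal background marker within multiplexed cis-reporter HepG2 system. Cells transiently transfected, dosed 24 h; reporter mRNA measured by RT-PCR, HpaI digestion and capillary electrophoresis. Bidirectional fit relative to DMSO.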

[4] = target: Hypoxia-inducible factor 1-alpha (Homo sapiens) (UniProt Q16665); assay: ATG_HIF1a_CIS: Attagene CIS-FACTORIAL HepG2 Assay for human Hypoxia Inducible Factor 1 (HIF1A) (AID 2282951); details: HepG2 Attagene cis-factorial HIF1a reporter transcription; actives raise or lower the signal
Hypoxia-inducible factor 1-alpha (Homo sapiens), sequence (Q16665 whole entry, looked up, the tested form may be a part): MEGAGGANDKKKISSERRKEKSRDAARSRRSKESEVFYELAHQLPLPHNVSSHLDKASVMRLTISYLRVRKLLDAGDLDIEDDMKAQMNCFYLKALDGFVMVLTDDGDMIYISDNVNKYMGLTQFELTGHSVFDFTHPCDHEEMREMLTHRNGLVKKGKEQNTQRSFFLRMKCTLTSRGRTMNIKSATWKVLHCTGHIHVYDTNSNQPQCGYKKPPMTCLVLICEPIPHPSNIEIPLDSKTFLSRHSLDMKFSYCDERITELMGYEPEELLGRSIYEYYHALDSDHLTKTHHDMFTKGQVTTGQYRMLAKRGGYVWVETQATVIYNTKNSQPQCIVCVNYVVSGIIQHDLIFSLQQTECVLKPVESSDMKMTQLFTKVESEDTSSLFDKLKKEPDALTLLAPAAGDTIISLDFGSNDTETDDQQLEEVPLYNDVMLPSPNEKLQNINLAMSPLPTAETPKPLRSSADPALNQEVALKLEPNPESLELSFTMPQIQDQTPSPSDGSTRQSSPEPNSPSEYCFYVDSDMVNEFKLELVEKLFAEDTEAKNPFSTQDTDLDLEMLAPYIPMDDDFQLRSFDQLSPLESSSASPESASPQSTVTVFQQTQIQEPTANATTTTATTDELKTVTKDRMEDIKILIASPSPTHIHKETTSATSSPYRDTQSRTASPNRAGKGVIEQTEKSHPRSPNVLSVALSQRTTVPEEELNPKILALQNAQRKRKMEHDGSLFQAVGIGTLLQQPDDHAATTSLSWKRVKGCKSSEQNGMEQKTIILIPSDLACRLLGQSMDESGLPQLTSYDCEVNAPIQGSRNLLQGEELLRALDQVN
Method in brief: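 Transient MRTU transfection of human HepG2 liver cells, 24 h compound treatment, then total RNA isolation, oligo(dT) reverse transcription, PCR amplification, fluorescent labelling and capillary electrophoresis of reporter fragments. Gain or loss relative to DMSO.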

[5] = target: Hepatocyte nuclear factor 6 (Homo sapiens) (UniProt Q9UBC0); assay: ATG_HNF6_CIS: Attagene CIS-FACTORIAL HepG2 Assay for human Hepatocyte Nuclear Factor 6 (HNF6) (AID 2282952); details: HepG2 Attagene cis-factorial HNF6 reporter transcription; actives raise or lower the signal
Hepatocyte nuclear factor 6 (Homo sapiens), sequence (Q9UBC0 whole entry, looked up): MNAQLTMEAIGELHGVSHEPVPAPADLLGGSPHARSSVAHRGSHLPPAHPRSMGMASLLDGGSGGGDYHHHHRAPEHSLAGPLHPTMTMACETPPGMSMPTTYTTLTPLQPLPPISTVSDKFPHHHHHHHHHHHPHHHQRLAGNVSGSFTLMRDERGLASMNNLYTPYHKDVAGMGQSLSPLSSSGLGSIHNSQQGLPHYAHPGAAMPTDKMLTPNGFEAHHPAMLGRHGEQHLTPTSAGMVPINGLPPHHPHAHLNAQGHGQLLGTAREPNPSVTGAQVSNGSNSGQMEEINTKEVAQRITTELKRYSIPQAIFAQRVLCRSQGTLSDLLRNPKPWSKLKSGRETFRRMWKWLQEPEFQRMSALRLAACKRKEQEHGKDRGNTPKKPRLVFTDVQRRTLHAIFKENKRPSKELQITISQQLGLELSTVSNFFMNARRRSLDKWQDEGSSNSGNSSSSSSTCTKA
Method in brief: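 HepG2 cells transiently transfected with cis-element-driven multiple reporter transcription units, dosed 24 h; reporter mRNA quantified by RT-PCR, FAM primer extension, HpaI digestion and capillary electrophoresis; bidirectional fit versus DMSO baseline.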

[6] = target: Heat shock factor protein 1 (Homo sapiens) (UniProt Q00613); assay: ATG_HSE_CIS: Attagene CIS-FACTORIAL HepG2 Assay for human Heat Shock Transcription Factor 1 (HSE) (AID 2282953); details: HepG2 HSE cis-reporter, Attagene RNA transcription; actives raise or lower the signal
Heat shock factor protein 1 (Homo sapiens), sequence (Q00613 whole entry, looked up): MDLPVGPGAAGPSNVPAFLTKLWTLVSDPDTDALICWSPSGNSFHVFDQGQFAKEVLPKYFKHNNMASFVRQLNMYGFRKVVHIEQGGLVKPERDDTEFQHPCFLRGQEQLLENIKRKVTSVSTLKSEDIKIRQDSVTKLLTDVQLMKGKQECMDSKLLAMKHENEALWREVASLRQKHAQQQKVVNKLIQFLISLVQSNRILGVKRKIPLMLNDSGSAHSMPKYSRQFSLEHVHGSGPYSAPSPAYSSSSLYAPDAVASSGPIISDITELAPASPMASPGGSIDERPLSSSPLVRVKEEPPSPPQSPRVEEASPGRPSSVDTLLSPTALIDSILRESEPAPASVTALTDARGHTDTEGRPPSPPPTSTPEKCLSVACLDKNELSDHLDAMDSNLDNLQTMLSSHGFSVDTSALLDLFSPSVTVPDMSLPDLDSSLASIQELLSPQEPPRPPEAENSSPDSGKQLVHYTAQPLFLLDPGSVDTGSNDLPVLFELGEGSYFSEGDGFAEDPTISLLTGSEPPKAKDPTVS
Method in brief: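 HepG2 cells transfected with cis-promoter reporter units sensing endogenous transcription factor activity; reporter mRNA quantified 24 h post-dose by RT-PCR and capillary electrophoresis of 6-FAM-labelled products. Bidirectional fitting against DMSO.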

[7] = ATG_MRE_CIS: Attagene CIS-FACTORIAL HepG2 Assay for human Metal Responsive Element (MRE) (AID 2282954); details: HepG2 MRE cis-reporter transcription, Attagene multiplex; actives raise or lower the signal
Method in brief: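 HepG2 cells transiently transfected with multiple cis-element reporter units measure endogenous MTF1-driven transcription. After 24 h compound exposure, reporter mRNA is quantified by RT-PCR with 6-FAM labelling, HpaI digestion and capillary electrophoresis; bidirectional fits versus DMSO.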

[8] = ATG_PBREM_CIS: Attagene CIS-FACTORIAL HepG2 Assay for human Phenobarbital-responsive Enhancer Module (PBREM) (AID 2282955); details: HepG2 PBREM cis-reporter, Attagene multiplexed transcription; actives raise or lower the signal
Method in brief: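 Endogenous transcription factors in human liver HepG2 cells drive a PBREM cis-element reporter, whose transcript level after 24 h treatment is quantified by RT-PCR with capillary electrophoresis; activity fitted in both directions against DMSO.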

SMILES	outcome [1]	outcome [2]	outcome [3]	outcome [4]	outcome [5]	outcome [6]	outcome [7]	outcome [8]	AC50 [4]
CC(C)Nc1nc(N)nc(Cl)n1	inactive	inactive	inactive	inactive	inactive	inactive	inactive	inactive	
CCN(CCN)c1cccc(C)c1	inactive	inactive	inactive	inactive	inactive		inactive	inactive	
CCCCCCCCCCCC(=O)OCC(O)CO (centres undefined)	inactive	inactive	inactive	inactive	inactive	inactive	inactive	inactive	
Brc1ccc(Br)c(Br)c1	inactive	inactive		inactive	inactive	inactive			
O=CN1CCOCC1		inactive	inactive		inactive	inactive	inactive		51.7 µM (active)
O=C(O)c1cc(C(=O)O)cc([N+](=O)[O-])c1			inactive	inactive	inactive	inactive	inactive		
